# This is one part of the list. Entries that show only a call come without a potency. Results filed as inconclusive are left out. Activity calls are given as the source filed them. Calls come from the whole dose curve; as a rule, active = well fitted inhibition curve with a large enough effect; inconclusive = small, poorly fitted or top-dose-only effect; inactive = flat fitted curve, though single readings scatter.
# Experiment: Secondary Assay for Inhibitors of Human Galactokinase (GALK): HEK-293 Cell Viability Assay
# Conditions: HEK-293 viability, ATP luminescence (CellTiter-Glo), 24/48 h; series mostly up to 46.1 µM
# Method: NIH Molecular Libraries Probe Production Centers Network [MLPCN] NIH Chemical Genomics Center [NCGC] MLPCN Grant: R03 MH085689-01 Assay Submitter (PI): Kent Lai (University of Utah School of Medicine, 50 N Mario Capecchi Drive, Salt Lake City, UT 84132) NCGC Assay Overview Cytotoxicity of the active compounds in the GALK qHTS screen (AID 1868) was assessed using the CellTiter-Glo Luminescent Cell Viability Assay kit (Promega, USA) in the HEK-293 (ATCC) cell line. CellTiter-Glo measures the intracellular ATP present in metabolically active cells using Ultra-Glo as the luciferase to detect ATP levels. In brief, the luciferase in the buffer catalyzes the oxidation of luciferin to oxyluciferin and light which is dependent on ATP. […] Wells treated with various concentrations of cycloheximide (Sigma) and DMSO, and wells with media alone were used as positive and negative controls, respectively. […] [1] http://www.promega.com/tbs/tb288/tb288.pdf
# NCGC Assay Protocol Summary: HEK-293 cells were grown in a flask up to 80% confluence. Cells were trypsinized, washed, and resuspended in MEM Eagle + 10% FBS + 1% pen-strep media at a concentration of 120 cells/uL. Five uL/well of cell solution was dispensed into a 1536-well assay plates (Greiner, solid white medium-binding plates) with Aurora Discovery BioRAPTR Flying Reagent Dispenser (FRD; Beckton-Dickenson). Cells were pre-incubated at 37 degree Celsius, 5% CO2 for four hours. Compound and control solutions (23nL) were then transferred to the assay plate using the Kalypsys 1536-pin tool. Assay plates were re- incubated at 37 degree Celsius, 5% CO2. After 24 or 48 hours, five uL of CellTiter Glo detection reagent was added. Luminescence signal was read with Perkin Elmer ViewLux plate reader after 30 min room temperature incubation.
# Potency is the fitted concentration of half-maximal effect.
row,Structure (SMILES),Potency
1,Oc1c(Cl)cc(Cl)c(Cl)c1Cc1c(O)c(Cl)cc(Cl)c1Cl,7.91 µM (active)
2,O=C(Nc1nnc(S(=O)(=O)N2CCOCC2)s1)c1cccc(Br)c1,inactive
3,N#Cc1c(N2CCCCC2)nc(N)c2c(N)nc(SCC(=O)O)cc12,inactive
4,O=C1Nc2ccc([N+](=O)[O-])cc2C1=Nc1cccc(CO)c1,inactive
5,CCOC(=O)c1c(C)[nH]c2c1-c1ccccc1C(=O)C2=O,11.2 µM (active)
6,COc1cccc2cc(-c3cc(=O)oc4cc(C)c(O)cc34)oc12,inactive
7,N#C/C(=C(/O)Cc1cccc2ccccc12)c1nc2ccccc2s1,inactive
8,CCS(=O)(=O)C1=NSC2=NC(=O)/C(=C\c3ccc(OS(=O)(=O)c4ccccc4)cc3)C(=N)N21,inactive
9,O=C1CCCC2=C1[C@@]1(CCC(c3ccccc3)C1)N=C(Nc1nc3ccccc3o1)N2 (some centres undefined),inactive
